Experiment [1] is described as follows: reduced mouse 2C T cell binding to pMHC/ICAM-1 vesicles – MLPCN validation set, flow cytometry, LFA-1/ICAM-1 modulator project, pilot screen (AID 2523;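 active = response below a set limit, under 55% cells CD8-positive and vesicle-bound, and CD8 cells' 90th-percentile brightness under 279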;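 for vesicle binding response: mean PE anti-B7-1 fluorescence of CD8+ cells relative to row control; 100% = QL9-loaded vesicles with DMSO vehicle in the same plate row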). The following applies: 2C mouse CD8+ T cells, at 7 µM, stronger effect = lower value; double positive events: measured here: CD8+/vesicle+ event percentage. A general note: In flow cytometry, cells or beads pass a laser one at a time.

Experiment [2] concerns the target Integrin beta-1 (Homo sapiens) + Integrin alpha-4 (Homo sapiens) (UniProt P13612+P05556). The experiment is described as follows: alpha4beta1 integrin LIBS antibody binding reduction – U937 cells, HUTS-21 mAb, flow cytometry, validation set, VLA-4 allosteric modulator project, pilot screen (AID 2674;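 active = inhibition above 50%, about 3 SD of the validation set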;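 note: antibody binding induced by the VLA-4 ligand LDV present at three times its Kd; 0% = LDV ligand with antibody and no compound and 100% = antibody without LDV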). As to conditions: HUTS-21 LIBS mAb binding, at 6.7 µM, stronger effect = higher value, binding induced by LDV ligand.

A short description of experiment [3]: calorie-restriction mimetic ROS inhibitors, yeast – validation compound set, pilot screen (AID 2706;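 active = superoxide response below 65% of plate, a cut near 3 SD across the whole screen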;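 note: yeast exposed to compound for one week at 30 degrees C before staining; 100% = mean of all compound wells on the same plate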). As to conditions: S. cerevisiae aging, superoxide DHE fluorescence; at 10 µM, stronger effect = lower value.
The target in experiment [4] is Beta-adrenergic receptor kinase 1 (Homo sapiens) (UniProt P25098). The experiment is described as follows: GRK2 binders displacing RNA aptamer, biochemical, validation, human GRK2, bead flow cytometry (AID 488806;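 active = aptamer binding inhibition above 30%, about 3 SD of noise from non-fluorescent compounds; inactive = inhibition at or below 30%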). As to conditions: bead-bound GRK2, FAM-aptamer displacement, at 10 µM, stronger effect = higher value.
Experiment [5] concerns the target Beta-2 adrenergic receptor (Homo sapiens) (UniProt P07550). The experiment is described as follows: agonist-induced loss of surface beta2AR – cell-based, FAP fluorogen, flow cytometry, validation set, pilot screen (AID 504459;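 active = percent response above 42, roughly 3 SD of non-fluorescent test compounds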;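 note: agonist-driven loss of surface beta2AR via internalization measured by FAP dye flow cytometry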). The following applies: Am2.2-beta2AR cells, at 10 µM, stronger effect = higher value.
Experiment [6] deals with AP-2 complex subunit beta (Homo sapiens) (UniProt P63010). The experiment is described as follows: beta-arrestin/AP2 interaction blockers – biochemical, validation set, GST-AP2 beads, flow cytometry, pilot screen (AID 504541;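 active = inhibition above 54%, about 3 SD of non-fluorescent compounds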;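 note: AP2 carries R879A mutation and is captured from E. coli lysate; bead-bound FITC arrestin peptide fluorescence measuring arrestin peptide binding to AP2; 0% = DMSO wells and 100% = excess unlabeled arrestin peptide control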). The following applies: FITC arrestin peptide, at 10 µM, stronger effect = higher value, AP2 beta2 appendage fragment, R879A mutant.
Experiment [7] is described as follows: cytosolic pH regulators acting via V-ATPase – S. cerevisiae, pHLuorin, HTS validation (AID 504600).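 Note: plate controls were DMSO for no effect and reference compound for full effect.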 The following applies: V-ATPase proton transport, at 10 µM, stronger effect = higher value.
Experiment [8] has as its system anti-desmoglein-3 scFv antibody binding to human DSG3. Description: blockers of pathogenic pemphigus antibody–desmoglein-3 binding – biochemical, validation compound set, bead-based, flow cytometry, pilot screen (AID 588368;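 active = binding below the plate cutoff, the plate median minus 3 SD, with a reading above zero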;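 note: signal is the median channel fluorescence of bead-bound GFP antibody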). As to conditions: Protein G beads, DSG3-Fc, scFv-GFP binding, at 10 µM, stronger effect = lower value.
The nature of experiment [9]: Nile Red efflux blockade in pump-expressing yeast – validation compound set, multiplex, phenotypic, pilot screen (AID 588506;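 active = efflux inhibition above 0.42, the validation set average plus 4 SD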;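 note: Nile Red retained in cells so higher fluorescence means more efflux inhibition; 0 = negative control wells and 1 = enniatin B 25 µM full block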). As to conditions: S. cerevisiae pump-expressing triplex, Nile Red efflux flow cytometry; at 10 µM; stronger effect = higher value; the pumps come from Candida albicans.
Experiment [10] has as its target ATP-binding cassette sub-family B member 6 (Homo sapiens) (UniProt Q9NP58). Description: blockers of ABCB6-driven porphyrin uptake – K562-ABCB6 cells, flow cytometry, validation set, pilot screen (AID 588550;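 active = inhibition above the screen-wide mean plus 3 SD, about 51%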;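 note: 0% = DMSO wells and 100% = benzethonium chloride 70 µM positive control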). As to conditions: K562-ABCB6 porphyrin accumulation, 1 h, at 10 µM, stronger effect = higher value.
Experiment [11] is described as follows: AML differentiation inducers, ER-HoxA9 marrow cells – cell-based, GFP/MAC1 double positive, flow cytometry, validation set, primary screen (AID 588685;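 active = differentiation response of at least 50%, scaled between solvent and reference control, from cells with both markers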;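 note: compound exposure lasts four days before antibody staining and flow analysis; 0% = DMSO wells and 100% = 5 µM fulvestrant positive control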). As to conditions: stronger effect = higher value, normalized: vehicle 0, fulvestrant 100.

Calls of active or inactive are those of the source. Cut-off read from the data, not from the text of the source, unless noted: active = response above about 15%; inactive = the rest.

Chain of Beta-adrenergic receptor kinase 1 (Homo sapiens) (P25098 whole entry, looked up): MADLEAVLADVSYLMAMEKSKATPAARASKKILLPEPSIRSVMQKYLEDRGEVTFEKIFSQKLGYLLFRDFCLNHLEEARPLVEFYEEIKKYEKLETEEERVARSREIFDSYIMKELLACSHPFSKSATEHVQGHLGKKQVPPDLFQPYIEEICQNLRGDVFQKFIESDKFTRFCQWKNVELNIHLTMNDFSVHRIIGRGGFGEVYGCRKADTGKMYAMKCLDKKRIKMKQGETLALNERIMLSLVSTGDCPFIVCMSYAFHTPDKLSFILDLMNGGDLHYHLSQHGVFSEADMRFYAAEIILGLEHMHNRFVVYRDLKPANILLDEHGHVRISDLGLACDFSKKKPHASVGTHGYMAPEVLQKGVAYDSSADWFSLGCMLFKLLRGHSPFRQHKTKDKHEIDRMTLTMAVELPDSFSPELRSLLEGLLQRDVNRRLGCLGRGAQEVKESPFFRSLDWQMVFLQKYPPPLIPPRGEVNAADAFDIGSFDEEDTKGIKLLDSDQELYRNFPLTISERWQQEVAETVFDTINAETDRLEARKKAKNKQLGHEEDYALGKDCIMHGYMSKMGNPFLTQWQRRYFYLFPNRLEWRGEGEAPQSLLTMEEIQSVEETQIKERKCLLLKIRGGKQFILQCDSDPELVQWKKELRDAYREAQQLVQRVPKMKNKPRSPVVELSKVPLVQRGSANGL
Chain of AP-2 complex subunit beta (Homo sapiens) (P63010 whole entry, looked up, the tested form may be a part, one chain of several): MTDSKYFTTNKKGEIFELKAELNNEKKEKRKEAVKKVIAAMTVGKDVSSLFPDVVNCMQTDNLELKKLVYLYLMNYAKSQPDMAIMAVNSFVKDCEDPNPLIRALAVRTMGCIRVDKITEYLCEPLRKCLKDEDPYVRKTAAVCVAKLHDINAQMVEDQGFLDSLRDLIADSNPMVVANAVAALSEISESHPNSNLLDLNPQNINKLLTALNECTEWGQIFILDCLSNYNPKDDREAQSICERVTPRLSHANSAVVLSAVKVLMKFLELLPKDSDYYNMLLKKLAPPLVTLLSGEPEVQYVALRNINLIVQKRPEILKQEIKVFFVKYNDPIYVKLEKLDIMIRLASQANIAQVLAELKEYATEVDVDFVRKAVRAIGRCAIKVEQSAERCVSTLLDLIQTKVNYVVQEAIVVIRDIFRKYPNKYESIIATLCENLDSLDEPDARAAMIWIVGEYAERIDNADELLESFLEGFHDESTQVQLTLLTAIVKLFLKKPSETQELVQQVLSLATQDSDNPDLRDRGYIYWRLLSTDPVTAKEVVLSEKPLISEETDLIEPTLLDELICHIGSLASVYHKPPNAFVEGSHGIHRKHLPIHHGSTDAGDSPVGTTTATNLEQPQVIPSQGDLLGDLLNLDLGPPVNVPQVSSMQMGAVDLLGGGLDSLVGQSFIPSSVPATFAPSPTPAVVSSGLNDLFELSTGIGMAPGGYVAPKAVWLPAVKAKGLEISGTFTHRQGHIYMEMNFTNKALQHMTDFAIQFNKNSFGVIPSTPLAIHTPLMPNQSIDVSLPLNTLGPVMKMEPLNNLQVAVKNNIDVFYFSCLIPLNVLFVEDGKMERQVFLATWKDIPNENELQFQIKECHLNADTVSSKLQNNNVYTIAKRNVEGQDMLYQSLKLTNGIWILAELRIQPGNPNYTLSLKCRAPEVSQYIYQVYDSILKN
Chain of ATP-binding cassette sub-family B member 6 (Homo sapiens) (Q9NP58 whole entry, looked up): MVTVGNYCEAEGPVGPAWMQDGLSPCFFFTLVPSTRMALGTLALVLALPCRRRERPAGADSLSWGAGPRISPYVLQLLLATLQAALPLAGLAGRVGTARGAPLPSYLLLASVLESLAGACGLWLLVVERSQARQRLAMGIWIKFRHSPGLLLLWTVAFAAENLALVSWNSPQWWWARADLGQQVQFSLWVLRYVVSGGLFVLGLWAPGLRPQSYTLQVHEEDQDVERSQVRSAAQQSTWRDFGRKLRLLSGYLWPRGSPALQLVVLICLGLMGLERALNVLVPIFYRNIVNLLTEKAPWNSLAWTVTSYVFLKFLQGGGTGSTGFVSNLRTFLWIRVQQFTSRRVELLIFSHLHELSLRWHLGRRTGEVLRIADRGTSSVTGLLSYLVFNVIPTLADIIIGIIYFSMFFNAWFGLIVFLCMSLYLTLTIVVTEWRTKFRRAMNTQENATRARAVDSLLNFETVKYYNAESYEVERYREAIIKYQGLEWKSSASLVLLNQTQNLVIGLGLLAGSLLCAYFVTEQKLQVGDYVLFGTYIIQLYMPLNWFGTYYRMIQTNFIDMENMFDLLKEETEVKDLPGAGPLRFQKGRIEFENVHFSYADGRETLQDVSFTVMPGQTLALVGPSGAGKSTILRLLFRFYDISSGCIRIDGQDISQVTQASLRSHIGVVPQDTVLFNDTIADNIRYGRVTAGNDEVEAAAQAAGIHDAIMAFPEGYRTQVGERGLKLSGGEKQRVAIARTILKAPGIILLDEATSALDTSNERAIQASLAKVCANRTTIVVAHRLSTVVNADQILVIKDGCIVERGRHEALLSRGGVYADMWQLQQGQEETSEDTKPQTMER
Chain of Beta-2 adrenergic receptor (Homo sapiens) (P07550 whole entry, looked up): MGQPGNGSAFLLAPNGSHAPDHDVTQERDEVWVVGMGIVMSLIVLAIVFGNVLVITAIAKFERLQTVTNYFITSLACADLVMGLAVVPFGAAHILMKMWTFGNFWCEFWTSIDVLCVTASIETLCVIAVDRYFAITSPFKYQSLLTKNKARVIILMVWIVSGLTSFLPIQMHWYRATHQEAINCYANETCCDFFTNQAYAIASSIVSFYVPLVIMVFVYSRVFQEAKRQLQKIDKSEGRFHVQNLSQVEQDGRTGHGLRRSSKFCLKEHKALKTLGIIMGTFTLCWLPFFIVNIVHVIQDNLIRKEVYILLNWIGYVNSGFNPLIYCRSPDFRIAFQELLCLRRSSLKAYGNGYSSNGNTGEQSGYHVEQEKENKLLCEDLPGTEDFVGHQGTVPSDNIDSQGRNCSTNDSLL
Chain of Integrin beta-1 (Homo sapiens) + Integrin alpha-4 (Homo sapiens) (P05556 whole entry, looked up): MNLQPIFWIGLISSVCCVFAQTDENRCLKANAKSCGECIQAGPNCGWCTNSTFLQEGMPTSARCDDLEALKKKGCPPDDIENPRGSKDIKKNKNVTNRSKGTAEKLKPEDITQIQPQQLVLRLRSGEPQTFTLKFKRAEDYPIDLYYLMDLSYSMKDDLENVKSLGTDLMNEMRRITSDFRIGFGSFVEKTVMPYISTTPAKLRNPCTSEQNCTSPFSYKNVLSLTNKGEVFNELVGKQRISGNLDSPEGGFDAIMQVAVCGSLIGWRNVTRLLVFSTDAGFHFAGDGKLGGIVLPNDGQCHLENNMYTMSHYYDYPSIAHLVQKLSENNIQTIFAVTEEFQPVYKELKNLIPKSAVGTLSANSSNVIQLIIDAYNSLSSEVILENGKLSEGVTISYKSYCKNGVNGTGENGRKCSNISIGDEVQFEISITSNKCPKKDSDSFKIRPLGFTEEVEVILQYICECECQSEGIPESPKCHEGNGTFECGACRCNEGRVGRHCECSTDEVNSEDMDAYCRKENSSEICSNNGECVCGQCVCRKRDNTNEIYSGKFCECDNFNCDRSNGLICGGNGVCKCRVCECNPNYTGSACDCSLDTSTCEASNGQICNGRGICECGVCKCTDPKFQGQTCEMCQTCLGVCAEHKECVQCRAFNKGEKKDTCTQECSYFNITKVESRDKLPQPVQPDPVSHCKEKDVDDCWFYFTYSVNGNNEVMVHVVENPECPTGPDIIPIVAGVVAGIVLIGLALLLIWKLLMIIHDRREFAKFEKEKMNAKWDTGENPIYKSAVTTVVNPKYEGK
Chain of Integrin beta-1 (Homo sapiens) + Integrin alpha-4 (Homo sapiens) (P13612 whole entry, looked up): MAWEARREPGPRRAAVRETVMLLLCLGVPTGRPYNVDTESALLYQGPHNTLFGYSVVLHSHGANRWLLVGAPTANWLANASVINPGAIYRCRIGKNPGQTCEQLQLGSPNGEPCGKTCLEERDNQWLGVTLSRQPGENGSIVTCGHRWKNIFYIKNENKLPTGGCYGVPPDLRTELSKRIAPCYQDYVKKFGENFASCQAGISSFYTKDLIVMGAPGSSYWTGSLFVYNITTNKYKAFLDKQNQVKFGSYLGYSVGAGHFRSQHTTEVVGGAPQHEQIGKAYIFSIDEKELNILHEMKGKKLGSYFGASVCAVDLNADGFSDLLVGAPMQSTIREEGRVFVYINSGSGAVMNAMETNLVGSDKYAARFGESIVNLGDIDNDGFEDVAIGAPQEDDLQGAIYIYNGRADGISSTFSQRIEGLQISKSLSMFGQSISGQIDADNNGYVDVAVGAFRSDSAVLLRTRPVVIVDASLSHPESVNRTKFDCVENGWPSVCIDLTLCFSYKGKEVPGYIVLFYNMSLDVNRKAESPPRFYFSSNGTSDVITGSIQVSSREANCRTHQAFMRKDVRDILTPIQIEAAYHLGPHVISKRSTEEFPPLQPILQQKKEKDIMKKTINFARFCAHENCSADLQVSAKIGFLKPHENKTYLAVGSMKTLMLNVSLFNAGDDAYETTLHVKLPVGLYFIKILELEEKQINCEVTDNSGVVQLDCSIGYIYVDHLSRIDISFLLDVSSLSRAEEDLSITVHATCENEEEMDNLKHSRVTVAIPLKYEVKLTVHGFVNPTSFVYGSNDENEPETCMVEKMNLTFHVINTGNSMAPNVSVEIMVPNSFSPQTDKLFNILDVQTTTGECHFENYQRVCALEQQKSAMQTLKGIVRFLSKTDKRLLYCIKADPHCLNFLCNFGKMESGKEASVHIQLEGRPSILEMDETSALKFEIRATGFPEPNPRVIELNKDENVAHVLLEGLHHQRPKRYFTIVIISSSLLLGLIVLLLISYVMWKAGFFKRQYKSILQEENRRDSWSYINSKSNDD

As for `COc1ccc(N2C(=O)[C@@H]3Cc4ccccc4CN3C2=O)cc1`, in experiment [1], the double positive events was determined as 63.2%. Further, the vesicle binding response in experiment [1] was 211% (inactive). Further, the inhibition was 14.6% (inactive) in experiment [2], -2.78% (inactive) in experiment [6] and 7% (inactive) in [10]. In [3], the superoxide response (% of plate) is 89.7% (inactive). For the same compound, the aptamer binding inhibition in experiment [4] is 5% (inactive). The response in experiment [5] was 12.1% (inactive); in experiment [7] it was -2.4% (inactive). The binding (% of control) in experiment [8] is 107% (inactive). Also, in experiment [9], the efflux inhibition (fraction of control) is 0.01 (inactive). Besides, the differentiation response in [11] is 18.4% (inactive).

With `C[C@H]1O[C@H]1P(=O)(O)O`, the double positive events in experiment [1] was found to be 66.2%. Further, the vesicle binding response in [1] was 197% (inactive). For the same compound, the values for the inhibition in [2], in experiment [6] and in experiment [10] were 15.1% (inactive), 6.72% (inactive) and 9% (inactive), respectively. In addition, the superoxide response (% of plate) in [3] is 95.9% (inactive). The aptamer binding inhibition in experiment [4] was 5% (inactive). The response in experiment [5] is -11.7% (inactive); in experiment [7] it was 17.1% (active). In experiment [8], the binding (% of control) is 103% (inactive). In addition, the efflux inhibition (fraction of control) in experiment [9] is -0.09 (inactive). Besides, the differentiation response in experiment [11] is 12.8% (inactive).

With `COc1ccc(-c2coc3cc(OC(=O)N4CCOCC4)ccc3c2=O)cc1`, in experiment [1], the double positive events worked out at 62.6%. Besides, in [1], the vesicle binding response was 185% (inactive). In addition, the inhibition was -9.57% (inactive) in experiment [2], -9.14% (inactive) in [6] and 10% (inactive) in [10]. Moreover, the superoxide response (% of plate) in experiment [3] was 105% (inactive). In addition, in [4], the aptamer binding inhibition is -3% (inactive). In addition, the response in experiment [7] was 4.61% (inactive). Further, in experiment [8], the binding (% of control) is 109% (inactive). The efflux inhibition (fraction of control) in experiment [9] is -0.16 (inactive). The differentiation response in [11] is 19.2% (inactive).

`CCc1cn([C@H]2C[C@H](O)[C@@H](CO)O2)c(=O)[nH]c1=O` yielded a double positive events in [1] of 71.1%. Moreover, the vesicle binding response in experiment [1] is 232% (inactive). The inhibition in [2] is -0.33% (inactive); in [6] it was 3.19% (inactive); in [10], 16% (inactive). Moreover, the superoxide response (% of plate) in experiment [3] is 95.6% (inactive). The aptamer binding inhibition in [4] was -1% (inactive). Also, the response in [5] was 7.43% (inactive); in experiment [7] it was -0.71% (inactive). In addition, the binding (% of control) in [8] was 100% (inactive). In addition, the efflux inhibition (fraction of control) in [9] was -0.42 (inactive). The differentiation response in experiment [11] was 1.64% (inactive).

In turn, `O=C(O)C1Sc2[nH]c(=O)sc2C2c3ccc(O)cc3OC(=O)C12` (stereo not drawn) displayed a double positive events in [1] of 62.6%. Further, the vesicle binding response in experiment [1] was 157% (inactive). The inhibition in experiment [2] is -11.8% (inactive); in experiment [6] it was -0.44% (inactive); in experiment [10] it was -131% (inactive). Further, the superoxide response (% of plate) in experiment [3] was 107% (inactive). The aptamer binding inhibition in [4] is 1% (inactive). Moreover, the values for the response in experiment [5] and in experiment [7] were -11.1% (inactive) and 5.3% (inactive), respectively. Further, the binding (% of control) in experiment [8] was 95.7% (inactive). Moreover, the efflux inhibition (fraction of control) in experiment [9] was -0.1 (inactive). For the same compound, the differentiation response in experiment [11] is -3.11% (inactive).

`CC(C)CC(=O)OC1C(N2CCOCC2)c2c(ccc(/C=C/C(=O)N3CCOCC3)c2O)OC1(C)C` (stereo not drawn): the double positive events in experiment [1] was found to be 57.1%. The vesicle binding response in [1] was 158% (inactive). Moreover, the inhibition was -3.16% (inactive) in experiment [2], 35% (inactive) in experiment [6] and 5% (inactive) in [10]. Also, the superoxide response (% of plate) in [3] was 101% (inactive). Moreover, the aptamer binding inhibition in experiment [4] was -1% (inactive). The response is 84.7% (active) in experiment [5] and -2.63% (inactive) in experiment [7]. The binding (% of control) in experiment [8] is 108% (inactive). In addition, the efflux inhibition (fraction of control) in [9] is 0.37 (inactive). In experiment [11], the differentiation response was 53.6% (active).

On to `N=C1C(c2ccccc2)=C(O)CN1CCCO`, for which the double positive events in [1] came out at 58.1%. Besides, the vesicle binding response in experiment [1] was 157% (inactive). Also, the inhibition in experiment [2] is 2.3% (inactive); in [6], -7.8% (inactive); in experiment [10], 12% (inactive). Moreover, in [3], the superoxide response (% of plate) was 91.2% (inactive). Further, the aptamer binding inhibition in experiment [4] was 3% (inactive). Moreover, the response in [5] was -12.9% (inactive); in experiment [7] it was -6.01% (inactive). Further, the binding (% of control) in [8] is 93.8% (inactive). In addition, the efflux inhibition (fraction of control) in experiment [9] is -0.06 (inactive). In experiment [11], the differentiation response was -31.2% (inactive).

Compound `CC(=O)N1CC2(C)CN(C(C)=O)CC(C)(C1)C2` yielded a double positive events in experiment [1] of 60.3%. The vesicle binding response in [1] was 169% (inactive). Further, the inhibition in experiment [2] is 8.25% (inactive); in experiment [6], -12.9% (inactive); in experiment [10] it was -1% (inactive). Moreover, in [3], the superoxide response (% of plate) is 91.7% (inactive). Further, in [4], the aptamer binding inhibition is -2% (inactive). The response was -23.9% (inactive) in [5] and 1.35% (inactive) in [7]. Besides, in experiment [8], the binding (% of control) was 100% (inactive). Moreover, the efflux inhibition (fraction of control) in experiment [9] is 0 (inactive). In experiment [11], the differentiation response is -4.99% (inactive).

Take `Cc1ccsc1/C=N\NC(=O)c1ccc2c(c1)OCO2`: the double positive events in experiment [1] came to 62.5%. Further, in experiment [1], the vesicle binding response is 183% (inactive). Moreover, the inhibition in [2] is 10.9% (inactive); in experiment [6], 11.1% (inactive); in experiment [10], 7% (inactive). For the same compound, the superoxide response (% of plate) in experiment [3] is 97% (inactive). Also, in experiment [4], the aptamer binding inhibition is 3% (inactive). Moreover, in experiment [7], the response was 1.01% (inactive). Moreover, the binding (% of control) in [8] is 99.5% (inactive). Moreover, the efflux inhibition (fraction of control) in experiment [9] was -0.12 (inactive). Also, the differentiation response in experiment [11] was 1.41% (inactive).

In the case of `CN1CCc2cccc3c2[C@@H]1Cc1ccc(O)c(O)c1-3`, the double positive events in experiment [1] turned out to be 61%. Moreover, the vesicle binding response in experiment [1] was 194% (inactive). Moreover, the values for the inhibition in experiment [2], in [6] and in [10] were -38.6% (inactive), 6.55% (inactive) and -20% (inactive), respectively. In addition, in experiment [3], the superoxide response (% of plate) is 93.1% (inactive). In addition, the aptamer binding inhibition in [4] is 11% (inactive). Also, the response was 26.8% (inactive) in experiment [5] and -9.4% (inactive) in experiment [7]. In addition, in experiment [8], the binding (% of control) is 100% (inactive). In addition, in experiment [9], the efflux inhibition (fraction of control) is -0.09 (inactive). Also, the differentiation response in experiment [11] was 5.85% (inactive).

The compound `C#CCN(C)CCCOc1ccc(Cl)cc1Cl` displayed a double positive events in experiment [1] of 56.3%. Moreover, the vesicle binding response in [1] was 64.3% (inactive). Moreover, the inhibition in [2] is -7.12% (inactive); in experiment [6] it was -2.33% (inactive); in experiment [10] it was 12% (inactive). In addition, in [3], the superoxide response (% of plate) was 96.4% (inactive). The aptamer binding inhibition in experiment [4] was 0% (inactive). Moreover, the results for the response in [5] and in experiment [7] were -6.11% (inactive) and 1.85% (inactive), respectively. Besides, the binding (% of control) in experiment [8] is 96.3% (inactive). Also, the efflux inhibition (fraction of control) in experiment [9] is 0.3 (inactive). Moreover, the differentiation response in experiment [11] was -1.64% (inactive).

`Cc1nc2ccccc2c(=O)n1N`: the double positive events in experiment [1] was determined as 64.8%. The vesicle binding response in [1] was 160% (inactive). The inhibition in [2] is 5.03% (inactive); in experiment [6], -8.13% (inactive); in experiment [10], 6% (inactive). For the same compound, the superoxide response (% of plate) in [3] was 95.7% (inactive). Moreover, the aptamer binding inhibition in experiment [4] was -1% (inactive). The response in experiment [5] was -0.52% (inactive); in experiment [7], -5.43% (inactive). Further, the binding (% of control) in [8] was 106% (inactive). Also, the efflux inhibition (fraction of control) in experiment [9] is 0.15 (inactive). Besides, in [11], the differentiation response is 58.4% (active).

In the case of `CCCCNC(=O)NS(=O)(=O)c1ccc(C)cc1`, the double positive events in [1] turned out to be 56.1%. Besides, the vesicle binding response in experiment [1] was 172% (inactive). Besides, the inhibition is 12.8% (inactive) in [2], -9.7% (inactive) in experiment [6] and 9% (inactive) in [10]. Also, in experiment [3], the superoxide response (% of plate) was 108% (inactive). Moreover, in experiment [4], the aptamer binding inhibition is 4% (inactive). In addition, in [7], the response is 8.22% (inactive). Further, the binding (% of control) in experiment [8] is 99% (inactive). Further, the efflux inhibition (fraction of control) in experiment [9] is -0.05 (inactive). Further, the differentiation response in experiment [11] is -19.6% (inactive).

In general, inhibition refers to the relative decrease from the control value, in per cent.

For the origin of these results see PubChem BioAssay.
